# In PubChem BioAssay (NCATS):
# Results filed as inconclusive are left out. A call without a number means that no potency is given here. A number with no mark means an inactive call. Activity calls are given as the source filed them. The call rests on the fitted dose curve; in most records, active means well fitted cell-killing curve with a large enough effect; inconclusive means small, poorly fitted or top-dose-only effect, or effect the other way; inactive means flat fitted curve, though single readings scatter.
# Key:
# Assay in all cases: Primary qHTS to identify gynecologic anti-cancer compounds using libraries of approved drugs and bioactive compounds (AID 1345084); further: nearly all actives have a fitted effect of over 55% in size
# Conditions in all cases: Gynecologic cancer cell panel viability, ATPlite luminescence, 48 h; series mostly up to 57.5 µM
# PA-1 = tested on: PA-1
# Summary of the method: (§1)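 Five-point cytotoxicity, 48 h drug exposure at 37 C, 5% CO2, on cells seeded 16 h beforehand. ATP content read by ATPlite luminescence.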
# SKOV3 = tested on: SKOV3
# Summary of the method: as §1
# Tov-21-G = tested on: Tov-21-G
# Summary of the method: as §1
# Tov112D = tested on: Tov112D
# Summary of the method: as §1
# Potency means the concentration at half of the fitted maximal effect.
compound,measurement,setting,value
O=S(=O)(NCc1ccccn1)c1ccc(Br)c2ccccc12,Potency,PA-1,inactive
same,Potency,SKOV3,inactive
same,Potency,Tov-21-G,inactive
same,Potency,Tov112D,inactive
Cn1c(SCC(=O)N2CCC[C@H]2C(=O)Nc2ccccc2-c2ccccc2)nc2ccccc21,Potency,PA-1,inactive
same,Potency,SKOV3,inactive
same,Potency,Tov-21-G,inactive
same,Potency,Tov112D,inactive
Cc1ccc(-c2c(C(=O)CCl)n(CCCO)c3ncnc(N)c23)cc1,Potency,PA-1,inactive
same,Potency,SKOV3,inactive
same,Potency,Tov-21-G,inactive
same,Potency,Tov112D,inactive
COc1ccc(-c2cc3onc(-c4ccncc4)c3c(=O)n2C)cc1,Potency,PA-1,inactive
same,Potency,SKOV3,1.78 µM (active)
same,Potency,Tov-21-G,inactive
CC(C)Oc1ccc(-c2cnc3c(-c4ccnc5ccccc45)cnn3c2)cc1,Potency,PA-1,inactive
same,Potency,SKOV3,inactive
same,Potency,Tov-21-G,inactive
same,Potency,Tov112D,inactive
NC(=O)C1=CC2C3C=CC2C(OC3=O)O1 (centres undefined),Potency,PA-1,inactive
same,Potency,SKOV3,inactive
same,Potency,Tov-21-G,inactive
same,Potency,Tov112D,inactive
C/C=C/[C@@H]1C=C[C@@H]2C[C@H](C)CC[C@H]2[C@]1(C)/C(O)=C1/C(=O)[C@@H](CO)N(C)C1=O,Potency,PA-1,inactive
same,Potency,SKOV3,inactive
same,Potency,Tov-21-G,inactive
same,Potency,Tov112D,inactive
CC(C)S(=O)(=O)NC[C@H](C)c1ccc(-c2ccc(CCNS(C)(=O)=O)cc2)cc1,Potency,PA-1,inactive
same,Potency,SKOV3,17.8 µM (active)
same,Potency,Tov-21-G,inactive
COc1ccc(C2Oc3c(OC)cc(CCCO)cc3C2COC2OC(CO)C(O)C(O)C2O)cc1OC (centres undefined),Potency,PA-1,inactive
same,Potency,SKOV3,inactive
same,Potency,Tov-21-G,inactive
same,Potency,Tov112D,inactive
O=C(c1cc(Cc2n[nH]c(=O)c3ccccc23)ccc1F)N1CCCNCC1,Potency,PA-1,inactive
same,Potency,SKOV3,inactive
same,Potency,Tov-21-G,inactive
same,Potency,Tov112D,inactive
CC(C)/C=C1\NC(=O)C(C(C)C)n2c1nc1ccccc1c2=O (centres undefined),Potency,PA-1,inactive
same,Potency,SKOV3,inactive
same,Potency,Tov-21-G,inactive
same,Potency,Tov112D,inactive
Cc1cc2c(c(=O)o1)C=C1CC[C@H]([C@H](C)Cn3cnc(=N)c4[nH]cnc43)C[C@@H]1O2,Potency,PA-1,inactive
same,Potency,SKOV3,inactive
same,Potency,Tov-21-G,inactive
same,Potency,Tov112D,inactive
O=C(Nc1ccc(Cl)cc1)Nc1cccc(-c2cccc(N3CCCC3)n2)c1,Potency,PA-1,inactive
same,Potency,SKOV3,inactive
same,Potency,Tov-21-G,inactive
same,Potency,Tov112D,inactive
C=C1CC[C@@H]2[C@](C)(CO)[C@H](O)CC[C@@]2(C)[C@@H]1/C=C/C1=CCOC1=O,Potency,PA-1,inactive
same,Potency,SKOV3,inactive
same,Potency,Tov-21-G,inactive
same,Potency,Tov112D,inactive
O=C(NCCCCN1CCN(c2cccc(Cl)c2Cl)CC1)c1cc2ccccc2s1,Potency,PA-1,inactive
same,Potency,SKOV3,inactive
same,Potency,Tov-21-G,inactive
same,Potency,Tov112D,inactive
CN(C)c1ccc(NC(=O)NS(=O)(=O)c2ccc(Cl)cc2)cc1,Potency,PA-1,inactive
same,Potency,SKOV3,inactive
same,Potency,Tov-21-G,inactive
same,Potency,Tov112D,inactive
COC(=O)C[C@H]1[C@]2(C)C3=C(C)[C@H](c4ccoc4)C[C@H]3O[C@@H]2[C@H](O)C2[C@](C)(C(=O)OC)C=CC(=O)[C@@]21C (some centres undefined),Potency,PA-1,inactive
same,Potency,SKOV3,inactive
same,Potency,Tov-21-G,inactive
same,Potency,Tov112D,inactive
CC(=O)O[C@@H]1C[C@]2(C)[C@@]3(CCC4[C@@]5(C)CC[C@H](O[C@@H]6O[C@H](C(=O)O)[C@@H](O)[C@H](OC7OC(CO)C(O)C(O)[C@H]7O[C@@H]7O[C@@H](C)[C@H](O)[C@@H](O)[C@H]7O[C@@H]7OC[C@](O)(CO)[C@H]7O)[C@H]6OC6OC(CO)C(O)C(O)C6O)C(C)(C)C5CC[C@]42C)OC[C@@]12CCC(C)(C)CC23 (some centres undefined),"activity change, negative = cytotoxicity",PA-1,-13% [at 6.55 µM]
same,"activity change, negative = cytotoxicity",SKOV3,27.9% [at 6.55 µM]
same,"activity change, negative = cytotoxicity",Tov-21-G,-2.25% [at 6.55 µM]
same,"activity change, negative = cytotoxicity",Tov112D,-4.27% [at 6.55 µM]
CC#C[C@@H](CC(=O)O)c1ccc(OCc2ccc(CN3CCC4(C=Cc5ccccc54)CC3)s2)cc1,Potency,PA-1,inactive
same,Potency,SKOV3,inactive
same,Potency,Tov-21-G,inactive
same,Potency,Tov112D,inactive
O=C(NCCCN1CCC2(CC1)OCc1ccccc12)[C@H]1CCCN1Cc1ccccc1,Potency,PA-1,inactive
same,Potency,SKOV3,inactive
same,Potency,Tov-21-G,inactive
same,Potency,Tov112D,inactive
CN(C)CC#CCCC(=O)C(O)(c1ccccc1)C1CCC1 (centres undefined),Potency,PA-1,inactive
same,Potency,SKOV3,inactive
same,Potency,Tov-21-G,inactive
same,Potency,Tov112D,inactive
COc1ccc(-c2csc(NC(=O)[C@H]3CCCCN3S(=O)(=O)c3ccc(C)cc3)n2)cc1,Potency,PA-1,inactive
same,Potency,SKOV3,inactive
same,Potency,Tov-21-G,inactive
same,Potency,Tov112D,inactive
CC(=O)N[C@H]1[C@H](O[C@H]2CC[C@@]3(C)C(CC[C@]4(C)C3CC=C3C5CC(C)(C)CC[C@]5(C(=O)O)C(O)C[C@]34C)C2(C)C)O[C@H](CO[C@@H]2O[C@H](C)[C@H](O)[C@H](O)[C@H]2O[C@@H]2OC[C@@H](O)[C@H](O)[C@H]2O)[C@@H](O)[C@@H]1O (some centres undefined),"activity change, negative = cytotoxicity",PA-1,4.44% [at 11.6 µM]
same,"activity change, negative = cytotoxicity",SKOV3,-11.9% [at 11.6 µM]
same,"activity change, negative = cytotoxicity",Tov-21-G,-0.865% [at 11.6 µM]
same,"activity change, negative = cytotoxicity",Tov112D,-1.59% [at 11.6 µM]
CN1CCN(C(=O)CN[C@@H]2C[C@H]2c2ccc(OCc3ccccc3)cc2)CC1,Potency,PA-1,inactive
same,Potency,SKOV3,inactive
same,Potency,Tov-21-G,inactive
same,Potency,Tov112D,inactive
